This is an account of results in article doi:10.1101/2025.02.07.636106.

This assay addresses Sodium/potassium-transporting ATPase subunit beta-3 (UniProt P54709). Nature of the assay: cross-link between two proteins; co-fractionation; cross-linking mass spectrometry.

Take “Sodium/potassium-transporting ATPase subunit alpha-1, P05023”: the “listed as a hit” value was “yes”.
